Sampled rows, rich in hits. Any-hit rate of the full collection: about 4.8%.
DAX1 inh-1: DAX1 (NR0B1) inhibitors, primary screen, cell-based, HEK293, Gal4-DAX1, luciferase luminescence. AID 504766, 2011. inhibition, % at 6.75 µM. HEK293 Gal4-DAX1 luciferase reporter. 0.99% of 340,000 active;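 active = inhibition above the mean over all tested compounds plus 3 SD, cut at about 4.2% in these data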;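 also: inhibition shows as a rise in luminescence from relieved DAX1 repression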
Target sequence (P51843 207-470 limits assumed): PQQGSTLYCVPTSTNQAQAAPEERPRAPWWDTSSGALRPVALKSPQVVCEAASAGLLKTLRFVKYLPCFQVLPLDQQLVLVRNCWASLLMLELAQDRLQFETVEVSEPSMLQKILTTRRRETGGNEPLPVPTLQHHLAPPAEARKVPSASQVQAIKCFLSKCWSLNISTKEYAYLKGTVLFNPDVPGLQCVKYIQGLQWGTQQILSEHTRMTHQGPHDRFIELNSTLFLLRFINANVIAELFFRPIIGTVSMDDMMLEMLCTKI
DAX1 inh-2: DAX1 (NR0B1) inhibitors on StAR promoter, primary screen, cell-based, luminescence, SF-1 (NR5A1), full-length DAX-1 | HEK293T StAR-luciferase reporter, SF-1/DAX-1 repression relief | inhibition, % at 6.8 µM | 1.1% of 370,000 active;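 active = inhibition above the mean over all tested compounds plus 3 SD, cut at about 3.6% in these data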;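 also: higher inhibition means more luminescence from relief of DAX-1 repression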
SMARCA2 activ: SMARCA2 (BRM) function activators, primary screen, cell-based, luminescence, high throughput | 1% of 370,000 active | activation, % at 9.1 µM | MG213 cells, MMTV-luciferase reporter, dexamethasone, overnight; in the data active = activation above about 7.8%
hcDAF12 agonist: H. contortus DAF-12 nuclear receptor activators, primary screen, cell-based, luminescence, HEK293, lit1-tk-luc reporter; HEK293 hcDAF-12 lit1-tk-luc reporter; 0% DMSO, 100% Δ7-dafachronic acid; activation, % at 6.8 µM; 1.4% of 370,000 active; AID 652067, 2013;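 active = activation above the mean of all tested compounds plus 3 SD, cut at about 5.5% in these data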
ssDAF-12 act: S. stercoralis DAF-12 nuclear receptor activators, primary screen, cell-based, luminescence, HEK293, GRIP1 co-expression, lit1-tk-luc | HEK293 ssDAF-12/GRIP1 lit1-tk-luc reporter; % of 3 µM dafachronic acid response | activation, % at 6.8 µM | 1% of 370,000 active | AID 652126, 2013;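 active = activation above the mean over all tested compounds plus 3 SD, cut at about 0.9% in these data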
hgDAF-12 ag: H. glycines DAF-12 receptor agonists, primary screen, cell-based, luminescence, HEK293, GAL4 fusion, UAS-luciferase; Nuclear hormone receptor DAF-12 (Heterodera glycines), GAL4 fusion; HEK293 GAL4-hgDAF12 UAS-luciferase reporter, agonist luminescence; normalized to butyrate control; 1.8% of 370,000 active; activation, % at 6.8 µM; AID 687014, 2013;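 active = activation above a cutoff set at the mean of all screened compounds plus 3 SD, cut at about 10% in these data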
SMARCA2 act conf: SMARCA2 (BRM) function activators, confirmation, cell-based, luminescence, triplicate | shares compounds with SMARCA2 activ | MG213 cells, MMTV-luciferase with dexamethasone, overnight; MG213 cells expressing E1A, Rb sequestered; DMSO wells 0%, reference activator 100% | activation, % at 9.1 µM | 30% of 3,500 active | AID 652260, 2013;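 active = activation above its plate's cutoff, the mean activation of tested wells plus 3 SD, cut at about 7.9% in these data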
GAL4-VP16 Luc: GAL4-VP16 luciferase reporter activation, counter-screen for SMARCA2 (BRM) activator project, cell-based, pG5luc, luminescence, high throughput; shares compounds with SMARCA2 activ; HEK293 GAL4-VP16 pG5luc reporter; scaled: DMSO wells 0%, SAHA wells 100%; activation, % at 9.1 µM; 41% of 3,500 active; AID 686939, 2013;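 active = activation above the solvent-only control well mean plus 3 SD, averaged across control plates, cut at about 5.2% in these data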
Hits are given with their value.

`Cc1cc(/C=N/NC(=O)c2ccsc2)c(C)n1-c1cnccn1` gave DAX1 inh-1 inactive, DAX1 inh-2 inactive, SMARCA2 activ 8.0, hcDAF12 agonist inactive, ssDAF-12 act inactive, hgDAF-12 ag inactive, SMARCA2 act conf inactive and GAL4-VP16 Luc inactive.
For CCN(CC)CCNc1nc(SC)nc2sc3c(c12)CCN(C)C3 the results were DAX1 inh-1 inactive, DAX1 inh-2 inactive, SMARCA2 activ 9.2, hcDAF12 agonist inactive, ssDAF-12 act inactive, hgDAF-12 ag inactive, SMARCA2 act conf inactive and GAL4-VP16 Luc inactive.
`CCOC(=O)c1c(C)[nH]c(C(=O)COC(=O)c2ccco2)c1C` gave DAX1 inh-1 inactive, DAX1 inh-2 inactive, SMARCA2 activ 10, hcDAF12 agonist inactive, ssDAF-12 act inactive, hgDAF-12 ag inactive, SMARCA2 act conf inactive and GAL4-VP16 Luc inactive.
CC(C)N(C(=O)COC(=O)c1ccccc1C(=O)c1ccc(Cl)c([N+](=O)[O-])c1)C(C)C was read as DAX1 inh-1 inactive, DAX1 inh-2 inactive, SMARCA2 activ inactive, hcDAF12 agonist inactive, ssDAF-12 act inactive and hgDAF-12 ag inactive.
Screening Cc1cc(C(=O)OCC(=O)NC2CCC(C)CC2)c(C)o1 (configuration not stated) returned DAX1 inh-1 inactive, DAX1 inh-2 inactive, SMARCA2 activ inactive, hcDAF12 agonist inactive, ssDAF-12 act inactive and hgDAF-12 ag inactive.
`Cc1cc(NS(=O)(=O)c2ccc(NC(=O)Cc3ccccc3)cc2)no1` gave DAX1 inh-2 inactive, SMARCA2 activ inactive, hcDAF12 agonist inactive, ssDAF-12 act inactive and hgDAF-12 ag inactive.
`Cc1cccc(-n2[nH]c3c4c(ccc3c2=O)C(=O)c2ccccc2C4=O)c1` gave DAX1 inh-1 inactive, DAX1 inh-2 inactive, SMARCA2 activ 8.3, hcDAF12 agonist inactive, ssDAF-12 act inactive, hgDAF-12 ag inactive, SMARCA2 act conf inactive and GAL4-VP16 Luc inactive.
`COc1ccc(CNC(=O)C2CCCN(c3nc4ccccc4o3)C2)cc1` (configuration not stated) gave DAX1 inh-2 inactive, SMARCA2 activ inactive, hcDAF12 agonist inactive, ssDAF-12 act inactive and hgDAF-12 ag inactive.
`O=[N+]([O-])c1ccc2c(c1)CO[C@]21O[C@H](CCO)C[C@H](O)[C@H]1O` gave DAX1 inh-2 inactive, SMARCA2 activ inactive, hcDAF12 agonist inactive, ssDAF-12 act inactive and hgDAF-12 ag inactive.
`CCOC(=O)C1=CCN(S(=O)(=O)c2ccc([N+](=O)[O-])cc2)C1c1ccc(C)cc1` (configuration not stated) gave DAX1 inh-2 inactive, SMARCA2 activ inactive, hcDAF12 agonist inactive, ssDAF-12 act inactive and hgDAF-12 ag inactive.
For CCN(CC)C(=O)CC[C@@H]1CC[C@]2(CCCN(S(=O)(=O)c3ccccc3)C2)O1 the results were DAX1 inh-2 inactive, SMARCA2 activ inactive, hcDAF12 agonist inactive, ssDAF-12 act inactive and hgDAF-12 ag inactive.
For CNc1nc2c(-c3ccc(Cl)cc3)nnn2c2ccccc12 the results were DAX1 inh-1 inactive, DAX1 inh-2 inactive, SMARCA2 activ inactive, hcDAF12 agonist inactive, ssDAF-12 act inactive and hgDAF-12 ag inactive.
O=C(Nc1ccc2[nH]ncc2c1)c1ccccc1 was read as DAX1 inh-1 inactive, DAX1 inh-2 inactive, SMARCA2 activ inactive, hcDAF12 agonist inactive, ssDAF-12 act inactive and hgDAF-12 ag inactive.
Screening Cc1cc(C)cc(C(=O)OCCN(C)C2CN(Cc3cn(Cc4ccc([N+](=O)[O-])cc4)nn3)S(=O)(=O)C2)c1 (configuration not stated) returned DAX1 inh-2 inactive, SMARCA2 activ inactive, hcDAF12 agonist inactive, ssDAF-12 act inactive and hgDAF-12 ag inactive.
For CCN(CC)C(=O)C1=C(C)N(Cc2ccc(F)cc2)C(=O)C(CC(=O)NCc2ccco2)C1 (configuration not stated) the results were DAX1 inh-1 inactive, DAX1 inh-2 inactive, SMARCA2 activ 8.4, hcDAF12 agonist inactive, ssDAF-12 act inactive, hgDAF-12 ag inactive, SMARCA2 act conf inactive and GAL4-VP16 Luc inactive.
Cc1ccc(-n2c(=O)cc(N3CCC(C)CC3)[nH]c2=O)cc1 was read as DAX1 inh-1 inactive, DAX1 inh-2 inactive, SMARCA2 activ 8.2, hcDAF12 agonist inactive, ssDAF-12 act inactive, hgDAF-12 ag inactive, SMARCA2 act conf inactive and GAL4-VP16 Luc inactive.
CCN1CCN(c2cc(C)c3cc(NC(=S)N4CCN(c5ccccc5)CC4)ccc3n2)CC1 was read as DAX1 inh-1 inactive, DAX1 inh-2 inactive, SMARCA2 activ 9.1, hcDAF12 agonist inactive, ssDAF-12 act inactive, hgDAF-12 ag inactive, SMARCA2 act conf 26 and GAL4-VP16 Luc inactive.
Screening CC(C)c1ccc(NC(=O)C(c2ccccc2)N2CCOCC2)cc1 (configuration not stated) returned DAX1 inh-1 inactive, DAX1 inh-2 inactive, SMARCA2 activ inactive, hcDAF12 agonist inactive, ssDAF-12 act inactive and hgDAF-12 ag inactive.
For O=C(CCCc1ccccn1)c1ccc(-c2ccccc2)cc1 the results were DAX1 inh-1 inactive, DAX1 inh-2 inactive, SMARCA2 activ 8.6, hcDAF12 agonist inactive, ssDAF-12 act 0.9, hgDAF-12 ag inactive, SMARCA2 act conf inactive and GAL4-VP16 Luc 6.4.
Screening O=C(CSc1oc(-c2ccc(F)cc2)nc1S(=O)(=O)c1ccccc1)NCC1CCCO1 (configuration not stated) returned DAX1 inh-1 inactive, DAX1 inh-2 inactive, SMARCA2 activ 8.2, hcDAF12 agonist inactive, ssDAF-12 act inactive, hgDAF-12 ag inactive, SMARCA2 act conf inactive and GAL4-VP16 Luc inactive.
CCCN1C(=O)c2n[nH]c(C)c2C1c1ccc(Br)cc1 (configuration not stated) was read as DAX1 inh-2 inactive, SMARCA2 activ inactive, hcDAF12 agonist inactive, ssDAF-12 act inactive and hgDAF-12 ag inactive.
For CCCc1nc(-c2cc3ccc(C)cc3[nH]c2=O)no1 the results were DAX1 inh-1 inactive, DAX1 inh-2 inactive, SMARCA2 activ 9.2, hcDAF12 agonist inactive, ssDAF-12 act inactive, hgDAF-12 ag inactive, SMARCA2 act conf inactive and GAL4-VP16 Luc inactive.
